# Screens from PubChem BioAssay.
# Rows were chosen to be rich in hits. Some 2.9% of all compounds tested hit in one or more screens of this group.
# ATXN2 expr inh – ATXN2 expression inhibition. HEK-293 ATXN2-luciferase reporter, luminescence, 24 h. Potency, µM (doses to about 57 µM), inactives show top-dose activity change, negative = inhibition, hits mostly inhibitors. 360,000 compounds, 0.72% hits; note: % is set by controls: 0 for no effect and ±100 for the full control effect; nearly all actives have a fitted effect of over 55% in size
#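 ATXN2-luciferase reporter cells (luciferase flanked by upstream and downstream ATXN2 gene portions) were treated 24 h at 37 °C with compounds at up to 57 uM. SteadyGlo luminescence gave expression; GF-AFC fluorescence gave viability.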
# ATXN viability – reduces viability in counter-screen for ATXN expression inhibitors | 400,000 compounds, 0.49% hits | AID 651635 | Potency, µM (series often up to 56.7 µM), hits mostly cytotoxic | S2 cells (HEK-293 line with an ATXN2-luciferase reporter) viability, CellTiter-Fluor protease fluorescence, 24 h; note: nearly all actives have a fitted effect of over 40% in size
# A549 viability – A549 cytotoxicity, counter-screen for Nrf2 inhibitors. A549 ARE-Fluc cells, CellTiter-Fluor viability, 18-24 h. Potency, µM (doses to about 46 µM), without a hit: at the highest dose activity change, negative = cytotoxicity, hits mostly inhibitors. 390,000 compounds, 0.16% hits. AID 504648; note: % is set by controls: 0 for no effect and ±100 for the full control effect
#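 A549 ARE-Fluc cells in 5% FBS OPTI-MEM, 5000 cells/well, rested 2 h then exposed to compounds in concentration-response for 18-24 h at 37 °C. Viability by CellTiter-Fluor fluorescence (Ex 405/Em 525) after 30 min; luciferase luminescence (BugLite, 15 min, RT) read afterwards.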
# Nrf2 activator – Nrf2 pathway activation; AREc32 ARE-luciferase reporter (MCF7-derived line), luminescence, 24 h; Potency, µM (top dose mostly 46.1 µM), for inactives: top-dose activation, most hits filed as activators; 410,000 compounds, 0.31% hits; AID 624171; note: % of control where 0% means no effect; nearly all actives have a fitted effect of over 65% in size
#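 Each well held 1000 AREc32 cells, which were incubated with compound for 24 hr at 37 deg C after overnight attachment, and ARE reporter activity was quantified by firefly luciferase luminescence.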
# Nrf2 block – blocks Nrf2 signaling; A549 ARE-Fluc reporter, luciferase luminescence, 18-24 h; Potency, µM (doses to about 46 µM), for the others: at the highest dose activity change, negative = inhibition, most hits filed as inhibitors; 360,000 compounds, 2.1% hits; AID 504444; note: % is set by controls: 0 for no effect and ±100 for the full control effect; nearly all actives have a fitted effect of over 60% in size
#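 Nrf2 activity is the BugLite luminescence, read 15 min after reagent at room temperature, following CellTiter-Fluor cytotoxicity readout (30 min, 37C). Compound titrations were applied for 18-24 h to 5000 A549 ARE_Fluc cells/well in 5% FBS OPTI-MEM.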
# An asterisk follows results filed as active; i = inactive; u = inconclusive; x = not tested or not shown; ! = a repeat was not active; [ ] = dose if it differs, or a comment. Calls come from the whole dose curve; as a rule, active = well fitted curve in the direction sought with a large enough effect; inconclusive = small, poorly fitted or top-dose-only effect, or another doubt; inactive = no such curve, though single readings can be large; an effect the other way counts as inactive or inconclusive. Potency is the fitted concentration of half-maximal effect.
SMILES,ATXN2 expr inh,ATXN viability,A549 viability,Nrf2 activator,Nrf2 block
C#CCOCCOCCOCCNc1nc(N2CCN(C(=O)CCCCCCCCCCNC(=O)[C@H](CCCCN)n3cc(C[C@@H](C)CC)nn3)CC2)nc(N2CCN(C(=O)CCCCCCCCCCNC(=O)[C@H](CCCCN)n3cc(C[C@@H](C)CC)nn3)CC2)n1,22.4µM*,12.6µM*,u,-2.8%,u
CS(=O)(=O)Nc1ccccc1C(=O)Nc1cccc(Cl)c1,-6.0%,i,-3.4%,-0.2%,u
CC(=O)c1ccccc1OCCOc1ccccc1C(C)=O,-24.7%,i,0.7%,-0.7%,-6.8%
COc1ccc(NC(=O)c2cccc(NC(=O)c3ccccc3)c2)cc1,3.5%,i,4.0%,7.0%,-1.1%
Cc1ccc(C)c(N2CCN(C(=O)C3CCCN(c4ncnc5c4nc4n5CCCCC4)C3)CC2)c1 (stereo unspecified),u,u,-17.7%,-0.5%,14.6µM*
O=C(Nc1cc(=O)[nH]c2ncnn12)c1ccccc1,-6.0%,i,1.5%,-0.1%,-10.6%
COc1ccc(Cl)cc1NS(=O)(=O)c1cccc2cccnc12,-7.0%,i,-3.8%,12.6µM*,u
COc1ccc(C)cc1Nc1c2c(nc3ccccc13)CCC2,u,6.31µM*!,4.1%,2.2%,u
O=C(COC(=O)c1ccccc1)NC1CCCC1,-0.2%,i,-0.4%,-0.5%,29.0%
CCOC(=O)Cn1c(=O)n(C2CCCCC2)c2nc(-c3c(F)cccc3Cl)nc(C(N)=O)c21,u,i,-1.2%,3.2%,x
CC(C)c1nnc(NC(=O)CCS(=O)(=O)c2nc(-c3cccs3)cc(C(F)(F)F)n2)s1,-7.3%,u,u,-2.5%,23.1µM*
Cc1cc(C)n2nc(-c3ccc(Cl)cc3)cc2n1,x,i,7.9%,14.1µM*,u
O=C(OCC(=O)N1CCCC1=O)c1nc(Cl)c(Cl)c(Cl)c1Cl,u,31.6µM*,-0.8%,u,9.3%
COc1cccc(CNCc2cc(OC)cc(OC)c2)c1,-61.3%,u,1.7%,0.2%,u
CCCCN(C)CC(O)Cn1cc(/C=C/C(=O)c2ccc(OC)c(OC)c2)c2ccccc21 (stereo unspecified),22.4µM*,x,u,-4.5%,19.7%
COc1ccc(OC)c(NC(=O)CS(=O)(=O)Cc2nc(-c3ccccc3C)oc2C)c1,-21.3%,u,1.3%,0.5%,8.4%
O=C(NNC(=S)Nc1cccc(Cl)c1)c1ccccc1OC(F)F,u,i,-6.3%,-0.6%,20.6µM*
CN(C)c1ccc(C=C2C=Cc3ccccc32)cc1,5.0%,u,-19.7%,3.0%,u
CC(C)Cc1nc(N2CCN(C(=O)c3ccccc3)CC2)c(C#N)c2c1CCC2,-19.2%,i,x,2.1%,23.1µM*
CCCCOc1cccc(C(=O)Nc2cccc(-c3nc4ncccc4o3)c2C)c1,u,u,-3.9%,-0.4%,16.4µM*
Cc1cc(C)cc(C(=O)NCC(=O)OCC(=O)c2c(N)n(C)c(=O)n(C)c2=O)c1,5.4%,i,0.8%,-0.1%,0.4%
CN(CC(=O)Nc1cccc(F)c1)C(=O)c1ccc(S(=O)(=O)N2CCCC2)cc1,-11.0%,i,-4.2%,3.3%,-17.2%
CCOC(=O)c1c(NC(=O)COC(=O)c2ccccc2NC)sc(C(=O)N(C)C)c1C,31.6µM*,u,-7.0%,2.1%,u
CCOC(=O)/C(=C\C=C\c1ccccc1)NC(=O)c1ccccc1,3.1%,i,-14.7%,6.1%,9.2µM*
CCc1ccc(NC(=O)C(=O)NCCN2CCN(S(=O)(=O)c3ccccc3)CC2)cc1,-4.3%,i,-3.9%,-0.8%,-11.3%
SMILES,ATXN2 expr inh,ATXN viability,A549 viability,Nrf2 activator,Nrf2 block
COCCNC(=O)c1cc(Sc2ccc(F)cc2F)nc2ccccc12,x,x,22.8%,7.6%,x
O=S(=O)(Nc1cccc2ncccc12)c1cccs1,3.16µM*,u,u,u,20.6µM*
Cc1c(Br)c([N+](=O)[O-])nn1CC(=O)Nc1c(C)n(C)n(-c2ccccc2)c1=O,x,i,-10.4%,-0.7%,-14.7%
CCn1c(=O)n(CC)c2cc(N3CCCC3)c(NC(=O)c3cc(Cl)ccc3OC)cc21,4.0%,u,u,-0.2%,20.6µM*
Cc1ccc(N=Cc2c(C)[nH]n(-c3nc4ccccc4[nH]3)c2=O)cc1,u,i,7.2%,-0.9%,20.6µM*
Nc1c(-c2ccccc2)c(CSc2nc3ccccc3[nH]2)nn1-c1cccc(Cl)c1,-24.3%,i,-18.5%,5.6%,23.1µM*
COc1ccc(-n2c(C)nc3c(cnn3-c3ccc(C)cc3)c2=O)cc1,-11.7%,i,-2.3%,2.0%,18.4µM*
N#CC(C#N)=C1C=CC=CN1/C(=C\c1ccco1)C(=O)c1ccccc1,u,u,-20.5%,-3.0%,-5.0%
CC1(C(=O)O)CCC2(C)CCC3(C)C(=CC(=O)C4C5(C)CCC(=O)C(C)(C)C5CCC43C)C2C1 (stereo unspecified),x,i,x,-1.6%,x
CC(=O)N1c2ccc(S(=O)(=O)NCC3CCC(C(=O)N4CC(C)CC(C)C4)CC3)cc2CC1C (stereo unspecified),x,i,-12.7%,6.0%,16.4µM*
O=C(CSc1cn(CCNC(=O)c2ccccc2F)c2ccccc12)Nc1ccc2c(c1)OCCO2,-25.8%,u,-2.1%,1.3%,3.2%
CCCCN(CCN(CCCC)C(=O)N1CCOCC1)C(=O)N1CCOCC1,-14.5%,i,x,x,x
CCC1(C)CC2(CCCN(CCC(O)(c3ccccc3)c3ccccc3)C2)CCO1 (stereo unspecified),-25.3%,i,-5.7%,-0.4%,3.8%
Cc1nn(C(C)C(=O)N2CCN(c3ccc(Cl)cc3)CC2)c(=O)c2cc3occc3n12 (stereo unspecified),u,u,-13.5%,3.1%,20.6µM*
Cc1cc(C(=O)COC(=O)c2ccc(O)cc2O)c(C)n1-c1ccccc1,87.7%,u,-10.6%,-0.5%,-8.1%
COc1cccc(CN(C)C(=O)c2ccc(OCC(=O)Nc3cccc(C(F)(F)F)c3)c(OC)c2)c1,u,i,u,-0.8%,4.61µM*
CCCCC1C(=O)N(c2ccccc2)N(c2ccc(O)cc2)C1=O (stereo unspecified),5.62µM*,7.94µM*,u,u,25.9µM*
CC(=O)N1CCc2c(sc3c2c(=O)n(Cc2ccccc2)c(=O)n3Cc2ccc(C)cc2)C1,-0.4%,i,0.8%,0.2%,2.8%
CCCOc1ncnc2c1[nH]c1ccccc12,-8.8%,i,-11.9%,5.7%,u
C/C=C(\C)C(=O)NCCN1C2=NC[C@H](Cc3ccccc3)N2C[C@@H]1Cc1ccc(OC)cc1,-12.4%,i,2.3%,0.5%,25.3%
